# Tests used:
# Conditions in all cases: mESC; 2uM; 72 h treatment, harvest day 5
# [1] = compound: O=C1Cc2c([nH]c3ccc(Br)cc23)-c2ccccc2N1 [Kenpaullone]; assay: fraction of microhomology deletions among edited reads; higher = more MH deletions
# [2] = compound: O=c1c(-c2ccc(O)cc2)coc2cc(O)cc(O)c12 [Genistein]; assay: as above
# [3] = compound: O=c1cc(N2CCOCC2)oc2c(-c3ccc4c(c3)OCCO4)csc12; assay: as above
# [4] = compound: S=c1[nH]cnc2nc[nH]c12 [Mercaptopurine (6-MP)]; assay: as above
# [5] = compound: S=c1nc[nH]c2nc[nH]c12 [6-Mercaptopurine (6-MP) Monohydrate]; assay: as above
# [6] = compound: CC(=O)O/N=C1\C(=O)N(Cc2cc(Cl)ccc2Cl)c2ccc(Cl)cc21; assay: fraction of 1-bp insertions among edited reads; higher = more 1-bp insertion outcomes
# [7] = compound: CC(C)(C#N)c1ccc(N2C(=O)OCc3cnc4ccc(-c5cnc6ccccc6c5)cc4c32)cc1; assay: as above
# [8] = compound: CCCCOc1c(C(=O)c2c(F)cc(C)cc2F)c[nH]c2nncc1-2; assay: as above
# [9] = compound: CCN1CCN(CC(=O)Nc2ccc(-c3cccc4c(=O)cc(N5CCOCC5)oc34)c3sc4ccccc4c23)CC1; assay: as above
# [10] = compound: CCc1c2c(nc3ccc(OC(=O)N4CCC(N5CCCCC5)CC4)cc13)-c1cc3c(c(=O)n1C2)COC(=O)[C@]3(O)CC [Irinotecan HCl Trihydrate]; assay: as above
# [11] = compound: CCn1c(=O)c(-c2ccc(Cl)cc2Cl)cc2cnc(Nc3ccc(N4CCNCC4)c(F)c3)nc21; assay: as above
# [12] = compound: CNc1ccc([N+](=O)[O-])c(Nc2ccc3[nH]ncc3c2)n1; assay: as above
# [13] = compound: CO[C@H]1/C=C/O[C@@]2(C)Oc3c(C)c(O)c4c(O)c(c(/C=N/N5CCN(C6CCCC6)CC5)c(O)c4c3C2=O)NC(=O)/C(C)=C\C=C\[C@H](C)[C@H](O)[C@@H](C)[C@@H](O)[C@@H](C)[C@H](OC(C)=O)[C@@H]1C [Rifapentine]; assay: as above
# [14] = compound: COc1ccccc1-c1cc(Nc2cccc(CS(N)(=O)=O)c2)ncn1; assay: as above
# [15] = compound: C[C@@H]1CN(CC(=O)Nc2ccc3c(c2)Cc2cccc(-c4cc(=O)cc(N5CCOCC5)o4)c2S3)C[C@H](C)O1; assay: as above
# [16] = compound: Cc1cc(C)nc(SCC(=O)Nc2ncc(Cc3cccc4ccccc34)s2)n1; assay: as above
# [17] = compound: Cc1ccc(C(=O)NCCCCCC(=O)Nc2ccccc2N)cc1; assay: as above
# [18] = compound: Cc1cccc(CC(=O)N2CCc3c2ccc(-c2cn(C)c4ncnc(N)c24)c3F)n1; assay: as above
# [19] = compound: NC(=O)c1ccc2nc(-c3ccc(Oc4ccc(Cl)cc4)cc3)[nH]c2c1 [Chk 2 inhibitor II (BML-277)]; assay: as above
# [20] = compound: Nc1cc(F)ccc1NC(=O)c1ccc(CNC(=O)/C=C/c2cccnc2)cc1 [Tucidinostat (Chidamide)]; assay: as above
Target,fraction of microhomology deletions among edited reads [1],fraction of microhomology deletions among edited reads [2],fraction of microhomology deletions among edited reads [3],fraction of microhomology deletions among edited reads [4],fraction of microhomology deletions among edited reads [5],fraction of 1-bp insertions among edited reads [6],fraction of 1-bp insertions among edited reads [7],fraction of 1-bp insertions among edited reads [8],fraction of 1-bp insertions among edited reads [9],fraction of 1-bp insertions among edited reads [10],fraction of 1-bp insertions among edited reads [11],fraction of 1-bp insertions among edited reads [12],fraction of 1-bp insertions among edited reads [13],fraction of 1-bp insertions among edited reads [14],fraction of 1-bp insertions among edited reads [15],fraction of 1-bp insertions among edited reads [16],fraction of 1-bp insertions among edited reads [17],fraction of 1-bp insertions among edited reads [18],fraction of 1-bp insertions among edited reads [19],fraction of 1-bp insertions among edited reads [20]
"38.0 (DMSO control at this site: 1-bp insertion 0.063, MH deletion 0.487, edited 0.17) GGGCTGGGTGCTAAAATGAGGAGCTCCAAGAAGACTGAGGTGAACCTGGAGGCCCCTGAGC",0.414,0.462,0.476,0.474,0.468,0.0549,0.0615,0.0554,0.0485,0.0536,0.0578,0.0482,0.0681,0.0731,0.178,0.0549,0.0526,0.0567,0.0523,0.0633
"47.0 (DMSO control at this site: 1-bp insertion 0.095, MH deletion 0.585, edited 0.118) GAGTGGTCCCGAGCCAGGAACTGTGTGTGTTGCAGGGGGGCAGTAACTCCCCAACTCCCTC",0.486,0.508,0.554,0.46,0.401,0.0999,0.09,0.121,0.0733,0.118,0.0775,0.106,0.102,0.0993,0.269,0.0938,0.12,0.0914,0.0791,0.14
23.0 AGAACAAAGCGCTCATATAACGATATGGGGGGTTATGGGGGGTTGAATTGCTTCAGCACGA,,,,,,,,,,,,0.00131,,,,,,,,
27.0 CCAGAATTAGAACATATCATCTGGACCCTTTTCCATCTGGACCCTTTTCCAGCACACCCTG,0.0808,0.0896,0.137,0.197,0.147,0.107,0.141,0.138,,0.178,,0.13,0.109,0.108,,0.124,0.149,,,0.137
"17.0 (DMSO control at this site: 1-bp insertion 0.112, MH deletion 0.348, edited 0.058) CCATAGCGCGATAAATATGACGGCTCATCCTGTATGACGGCTCATCCTGTATCAACTGTCC",0.377,0.409,0.342,0.422,0.393,0.12,0.143,0.145,0.0756,0.161,0.166,0.165,0.136,0.158,0.354,0.14,0.15,0.124,0.14,0.168
"16.0 (DMSO control at this site: 1-bp insertion 0.172, MH deletion 0.29, edited 0.05) CGGACTGCACACATGGGTAGGATCGTGCACGCGAGGTAGGATCGTGCACGCGAAGTTATTC",0.327,0.305,0.257,0.314,0.294,0.169,0.15,0.138,0.0987,0.184,0.169,0.225,0.14,0.213,0.32,0.169,0.149,0.208,0.191,0.172
